Screens deposited in PubChem by National Center for Advancing Translational Sciences (NCATS).
PNC assembly inh = perinucleolar compartment assembly inhibition; PC3M PTB-GFP, PNC prevalence imaging, 16 h; hits give low values; activity change (PNC), negative = inhibition, % at 10 µM; 140,000 compounds, 3.1% hits; AID 2417;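 active = readout at or below -70, meaning at least 70% loss of cells showing the perinucleolar compartment, a nuclear body marking cancer cells; inconclusive = readout between -30 and a set limit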;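 also: plate controls were DMSO wells for no effect and camptothecin positive control wells for full effect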
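PC3M cells stably expressing PTB-GFP, 750–1000 cells/well, treated 16 h at 37 °C with compound (23 nl of library stock), in duplicate. After paraformaldehyde fixation and Hoechst stain, imaged at 20x; PNC prevalence scored by image analysis.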
12-hLO inh = inhibitors of human 12-lipoxygenase (ALOX12); Potency, µM (series often up to 57.1 µM), for inactives: at the highest dose activity change, negative = inhibition, usual class: inhibitors; 150,000 compounds, 0.12% hits; purified 12-hLO, xylenol orange hydroperoxide absorbance; AID 1452; P18054; active = well fitted curve in the direction sought with a large enough effect; inconclusive = small, poorly fitted or top-dose-only effect, or another doubt; inactive = no such curve, though single readings can be large; an effect the other way counts as inactive or inconclusive; also: potency is read from the fitted curve at half-maximal effect; nearly all actives have a fitted effect of over 55% in size
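Purified human 12hLO (150 nM final) was preincubated with compounds for 15 min at room temperature in 25 mM Hepes pH 7.0, 0.01% Triton X-100, then reacted with 40 uM arachidonic acid for 30 min. Hydroperoxide was detected with ferrous iron/xylenol orange.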
IMPase inh = cell-permeable inhibitors of inositol monophosphatase (IMPase) | AID 901 | P97697 | CHO-M1 cells, IP1 accumulation, HTRF TR-FRET ratio | inhibition (IP1 accumulation), % at 46.1 µM | 120,000 tested, under 10 active; active = well fitted curve in the direction sought with a large enough effect in the signal ratio, not every such curve was filed as active; inconclusive = small, poorly fitted or top-dose-only effect, or a change in a side signal; inactive = no such curve, though single readings can be large or run the other way; the % refers to the signal ratio;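 also: cells stimulated with carbachol in lithium chloride buffer; plate controls were DMSO basal wells for no effect and reference inhibitor wells for full effect; higher means more IMPase inhibition seen as more IP1 and lower FRET ratio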
Target sequence (P97697 whole entry, looked up): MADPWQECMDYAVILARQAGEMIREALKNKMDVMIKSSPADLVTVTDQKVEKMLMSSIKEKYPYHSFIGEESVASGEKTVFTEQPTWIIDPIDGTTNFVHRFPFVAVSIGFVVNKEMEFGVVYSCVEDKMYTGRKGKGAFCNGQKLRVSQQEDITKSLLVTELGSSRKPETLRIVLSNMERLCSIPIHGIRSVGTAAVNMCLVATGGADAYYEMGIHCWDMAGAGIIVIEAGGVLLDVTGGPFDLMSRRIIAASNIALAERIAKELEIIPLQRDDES
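Seeded CHO-M1 cells were dosed with compound at up to 46 uM, stimulated with carbachol for 30 min, then lysed in IP-One detection reagents. Higher IP1 lowers the TR-FRET signal.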
ALDH1A1 block = ALDH1A1 (human) enzyme inhibition | P00352 | Purified ALDH1A1, NADH fluorescence, propionaldehyde substrate | Potency, µM (series often up to 75.3 µM), inactives show top-dose activity, negative = inhibition, usual class: inhibitors | 220,000 compounds, 7.3% hits | AID 1030;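 also: potency is read from the fitted curve at half-maximal effect; plate controls were no enzyme wells and a reference inhibitor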
IMPase Li cell = cell-permeable IMPase inhibitors with lithium potentiation; CHO-M1 cells, IP1 TR-FRET (IP-One), carbachol + lithium; Potency, µM (titrated, usually from 59.4 µM), for the others: at the top dose activity, negative = IMPase inhibition, usual class: inhibitors; 210,000 compounds, 0.35% hits; active = well fitted curve in the direction sought with a large enough effect; inconclusive = small, poorly fitted or top-dose-only effect, or another doubt; inactive = no such curve, though single readings can be large; an effect the other way counts as inactive or inconclusive;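 also: IP1 builds up when IMPase is blocked and the TR-FRET signal falls; potency is read from the fitted curve at half-maximal effect; plate controls were basal vehicle for no effect and high inhibitor control for full effect; nearly all actives have a fitted effect of over 50% in size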
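Lithium-sensitised IP1 accumulation assay; M1-expressing CHO cells treated 30 min at 37C with compound. Competitive antibody detection by time-resolved FRET followed a 10 min room-temperature lysis step.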
HPGD block = inhibitors of human 15-hydroxyprostaglandin dehydrogenase (HPGD); purified HPGD, NADH fluorescence kinetic, PGE2 substrate; Potency, µM, without a hit: at the top dose activity change, negative = inhibition, actives largely listed as inhibitors; 150,000 compounds, 4.3% hits; also: potency is read from the fitted curve at half-maximal effect
Target sequence (P15428 whole entry, looked up): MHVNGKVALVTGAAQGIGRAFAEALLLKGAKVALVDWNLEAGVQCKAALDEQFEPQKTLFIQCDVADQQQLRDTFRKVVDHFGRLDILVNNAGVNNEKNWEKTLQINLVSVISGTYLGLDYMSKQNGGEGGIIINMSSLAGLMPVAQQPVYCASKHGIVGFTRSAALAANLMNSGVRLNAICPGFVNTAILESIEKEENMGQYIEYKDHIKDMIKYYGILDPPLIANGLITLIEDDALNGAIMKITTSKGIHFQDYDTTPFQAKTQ
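20 nM HPGD preincubated 15 min at room temperature with compound in 50 mM Tris-HCl pH 8, 0.01% Tween 20. Started with 1 mM NAD+ and 30 uM prostaglandin E2; NADH fluorescence (360/450 nm) read 5 times over 30-s intervals, last minus first.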
The depositor's hits bear a star; ? = inconclusive; · = no result shown; ! = repeats disagree; [ ] = remark or other dose. Shown are actives, neighbours in structure and some others; about 11% of the full set was active somewhere. Unless noted, calls follow the shape of the dose curve; as a rule, active = well fitted inhibition curve with a large enough effect (not every such curve was filed as active); inconclusive = small, poorly fitted or top-dose-only effect, or another doubt; inactive = no such curve, though single readings can be large or run the other way. Unless noted, % is scaled to controls: 0 for no effect and ±100 for the full control effect.

SMILES	PNC assembly inh	12-hLO inh	IMPase inh	ALDH1A1 block	IMPase Li cell	HPGD block
CSc1cccc(NC(=O)Cc2ccccc2[N+](=O)[O-])c1	·	·	·	35.5µM*	4.3%	·
CCOc1ccc(-n2c(C)cc(C(=O)CCl)c2C)cc1	·	·	·	0.112µM*	14.1%	·
Cc1ccc(Cl)cc1N1CCN(CC(=O)Nc2ccc3[nH]c(=O)[nH]c3c2)CC1	-7.6	-3.7%	6.2	22.4µM*	19.8%[38.3 µM]	-6.9%
CCOC(=O)c1cc2c(C)n(-c3ccc(N(C)C)cc3)c(C)c2cc(C(=O)OCC)c1=O	?	-3.0%	8.8	-6.1%	-15.9%[38.3 µM]	-6.8%
CCOCCCNC(=O)c1ccc(N(C)S(=O)(=O)c2ccc(OC)cc2)cc1	?	-4.9%	0.7	-11.2%	30.1%[38.3 µM]	1.58µM*
COc1ccc(CCNC(=O)Cc2ccc([N+](=O)[O-])cc2)cc1OC	·	·	·	-0.9%	·	·
O=c1c(-c2ccccc2)nc2cnc(N3CCNCC3)nc2n1C1CC1	·	-1.0%	·	?	-10.4%	?
O=C(/C=C/c1ccco1)NC(=S)Nc1ccc(Cl)cn1	-12.6	?	4.5	10µM*	12.0%[38.3 µM]	-25.8%
O=C1NC(=S)SC1=C1CCCCCC1	9.3	?	5.2	7.08µM*	5.2%[38.3 µM]	11.2µM*
Cc1ccc(N2/C(=N/c3nc(C)cc(C)n3)NC(=O)CC2C(=O)O)cc1 (stereo not given)	65.6	4.0%	4.5	-12.0%	22.0%[38.3 µM]	-17.3%
CNC(=O)c1ccc(Nc2nnc(-c3ccc(C)c(S(=O)(=O)NC(C)(C)C)c3)c3ccccc23)cc1	·	·	-4.9	·	·	·
Cc1cc(C=C2C(=O)c3ccccc3C2=O)c(C)n1C	2.7	1.5%	17.3	?	2.9%	-15.3%
O=C1OC(CO)C(O)C(O)C1O (stereo not given)	·	-0.9%	·	-3.5%	10.8%	-4.7%
CCO/C(C)=N/n1c2nc3ccccc3nc2c2c(=O)n(CC(C)C)c(C)nc21	132.6	7.5%	0.3	25.1µM*	-17.0%[38.3 µM]	-15.4%
COc1ccc(CNC(=O)[C@H]2C[C@@H]2[C@H](NP(=O)(c2ccccc2)c2ccccc2)c2ccccc2)cc1OC	·	-5.1%	·	-12.4%	7.0%	-6.6%
O=C1Nc2c(c(=O)[nH]c(=O)n2-c2ccc(Cl)cc2)C1(NS(=O)(=O)c1ccccc1)C(F)(F)F (stereo not given)	·	·	-6.1	·	·	·
O=C1CC(N2CCN(c3ccc(S(=O)(=O)N4CCCC4)cc3)CC2)C(=O)N1c1ccc(F)cc1 (stereo not given)	-30.0	-2.9%	3.6	?	5.1%[38.3 µM]	-10.8%
Cc1c(Nc2cc(N3CCCCCC3)c3nonc3c2[N+](=O)[O-])c(=O)n(-c2ccccc2)n1C	?	-1.8%	4.5	5.1%	-1.9%[38.3 µM]	11.2µM*
Cc1cc(C)c2oc(-c3cccc(NC(=O)c4cc5ccccc5o4)c3)nc2c1	·	·	-3.3	·	·	·
Nc1ccc(C(=O)c2cccs2)cc1	12.5	-0.5%	·	-1.3%	-4.7%	22.4µM*
CCC1OC(=O)C(C)[C@@H](O[C@H]2C[C@@](C)(OC)C(O)C(C)O2)C(C)[C@@H](O[C@@H]2OC(C)CC(N(C)C)C2O)[C@](C)(O)CC(C)/C(=N\OCOCCOC)[C@H](C)C(O)[C@]1(C)O (stereo not given in full)	·	2.4%	·	-1.2%	-5.5%	-1.9%
COc1cccc(C2Nc3ccccc3-c3nnc(SCc4ccccc4)nc3O2)c1OC (stereo not given)	·	·	-1.4	·	·	·
CCOC(=O)C1CCCN(S(=O)(=O)c2ccc(NC(C)=O)cc2)C1 (stereo not given)	·	·	·	2.82µM*	2.6%	·
CN(C)S(=O)(=O)c1cccc(C(=O)C2=C3SC=C(c4ccccc4)N3CC2)c1	-20.3	-9.6%	4.8	2µM*	1.9%[38.3 µM]	-25.2%
C/C(CCN1CCCCc2nc(C)c(C)cc21)=N\OC[C@@H](O)[C@@H]1O[C@@H]2OC(C)(C)O[C@@H]2[C@H]1O	·	·	·	-15.6%[13.5 µM]	·	·
O=C(CN1CCN(Cc2cccc(Cl)c2)C1=O)NCc1ccccn1	2.9	4.6%	3.1	5.1%	2.2%[38.3 µM]	-10.3%
CCOC(=O)c1[nH]c(CSc2nnnn2-c2ccccc2C)c(C(=O)OCC)c1C	?	-12.9%	6.0	3.55µM*	38.7%[38.3 µM]	3.4%
O=C(NCc1ccc(Cl)cc1)c1ccc(Br)o1	?	-4.2%[0.00818 µM]	0.7	12.6µM*!	-2.5%	35.5µM*
CCCc1c(C(=O)Nc2ccc(N3CCOCC3)cc2)cnn1-c1ccccc1	·	·	·	3.16µM*	·	·
